A short description of test [1]: NCI Yeast Anticancer Drug Screen. Data for the rad50 strain (AID 155).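 Also: 0% = growth of vehicle-only cultures of the same strain.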 The note with it: S. cerevisiae rad50 strain growth inhibition, hits give high values. In a few lines:
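Inhibition values express reduced yeast growth in compound-treated cultures relative to vehicle-treated controls.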

Test [2] in a line: NCI Yeast Anticancer Drug Screen. Data for the mec2-1 strain (AID 157). The note with it: S. cerevisiae mec2-1 strain, hits give high values. An outline of the steps:
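Test agents were screened against the mec2-1 yeast strain, with defined DNA repair or cell cycle alteration. Growth was scored as inhibition against vehicle-only controls.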

Test [3] can be described thus: NCI Yeast Anticancer Drug Screen. Data for the sgs1 mgt1 strain (AID 161).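 Also: 0% = growth of cultures given vehicle only.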 The following applies: S. cerevisiae sgs1 mgt1 strain, hits give high values. An outline of the steps:
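Test agents were incubated with a DNA-repair-mutant yeast strain. Growth was then read and compared against vehicle-treated controls.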

Test [4] in a line: NCI Yeast Anticancer Drug Screen. Data for the cln2 rad14 strain (AID 165).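 Also: 0% = growth equal to vehicle treated cultures.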 The note with it: S. cerevisiae cln2 rad14 strain, hits give high values. In a few lines: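 Growth of compound-exposed yeast (cln2 rad14 genotype) measured and expressed as inhibition relative to vehicle.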
Test [5] is described as follows: NCI Yeast Anticancer Drug Screen. Data for the bub3 strain (AID 167). The following applies: S. cerevisiae bub3 mutant strain, hits give high values. In a few lines: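 Steps: expose the mutant yeast strain to compound; grow alongside vehicle-treated cultures; measure growth; express inhibition against the vehicle cultures.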
A short description of test [6]: NCI Yeast Anticancer Drug Screen. Data for the mlh1 rad18 strain (AID 175). The following applies: S. cerevisiae mlh1 rad18 strain growth inhibition, hits give high values. An outline of the steps:
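In this whole-cell yeast screen, a strain with altered DNA damage repair is challenged with compound, and its growth is measured against matched vehicle-treated controls.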

Where [7] appears, read: at 5.0 µM (retest, dose inferred, filed as 0.5).
[8] abbreviates: at 50.0 µM (retest, dose inferred, filed as 5.0).

About 79,000 compounds went through this panel and 15% of them were active in at least one assay; those are over-represented in the sample as a whole. A number with no mark means an inactive call. Calls of active or inactive are those of the source. Rule as the data show it: active = growth inhibition above about 70%; inactive = the rest.

On to `C=C1C(=O)O[C@@H]2C[C@]3(C)CC[C@]4(C)[C@H](CC[C@@H]5[C@@]6(C)CCC(=O)C(C)(C)[C@@H]6CC[C@]54C)[C@H]3[C@H]12`, for which the growth inhibition in test [1] (setting [7]) was 3%; in test [1] (setting [8]) it was 4%; in test [1] (at 50.0 µM), -14.1%; in test [2] (setting [7]), 18%; in test [2] (setting [8]), 24%; in test [2] (at 50.0 µM), -16.9%. Further, the growth inhibition was 5% in test [3] (setting [7]); 11% in test [3] (setting [8]); -9.1% in test [3] (at 50.0 µM); -3% in test [4] (setting [7]); -1% in test [4] (setting [8]); 6.1% in test [4] (at 50.0 µM). Also, the growth inhibition is 4% in test [5] (setting [7]); -1% in test [5] (setting [8]); -10.7% in test [5] (at 50.0 µM); -2% in test [6] (setting [7]); 4% in test [6] (setting [8]); -18.9% in test [6] (at 50.0 µM).
Regarding `c1ccc(COc2ccc(C[P+](c3ccccc3)(c3ccccc3)c3ccccc3)cc2)cc1`, the growth inhibition in test [1] (setting [7]) was 97% (active); in test [1] (setting [8]), 100% (active); in test [1] (at 50.0 µM), 99.3% (active); in test [2] (setting [7]) it was 98% (active); in test [2] (setting [8]) it was 100% (active); in test [2] (at 50.0 µM), 99.5% (active). For the same molecule, the growth inhibition in test [3] (setting [7]) was 99% (active); in test [3] (setting [8]) it was 100% (active); in test [3] (at 50.0 µM), 99.7% (active); in test [4] (setting [7]), 98% (active); in test [4] (setting [8]), 98% (active); in test [4] (at 50.0 µM) it was 99.6% (active). In addition, the growth inhibition is 99% (active) in test [5] (setting [7]); 99% (active) in test [5] (setting [8]); 99.5% (active) in test [5] (at 50.0 µM); 99% (active) in test [6] (setting [7]); 99% (active) in test [6] (setting [8]); 99.3% (active) in test [6] (at 50.0 µM).
For `Nc1ccc(S(=O)(=O)NCc2nccs2)cc1`, the growth inhibition in test [1] (setting [7]) was -5%; in test [1] (setting [8]), 81% (active); in test [1] (at 50.0 µM) it was 17.9%; in test [2] (setting [7]), 14%; in test [2] (setting [8]), 58%; in test [2] (at 50.0 µM) it was 50%. In addition, the growth inhibition is 2% in test [3] (setting [7]); 53% in test [3] (setting [8]); 28.4% in test [3] (at 50.0 µM); -7% in test [4] (setting [7]); 60% in test [4] (setting [8]); 47.4% in test [4] (at 50.0 µM). Besides, the growth inhibition in test [5] (setting [7]) was 37%; in test [5] (setting [8]) it was 80% (active); in test [5] (at 50.0 µM), 31.7%; in test [6] (setting [7]), 11%; in test [6] (setting [8]) it was 87% (active); in test [6] (at 50.0 µM) it was 70.5% (active).
In the case of `Oc1ccc(Cl)cc1Cc1cc(Cl)cc(Cc2cc(Cl)ccc2O)c1O`, the growth inhibition is -1% in test [1] (setting [7]); 97% (active) in test [1] (setting [8]); 96% (active) in test [1] (at 50.0 µM); 1% in test [2] (setting [7]); 98% (active) in test [2] (setting [8]); 97.3% (active) in test [2] (at 50.0 µM). Also, the growth inhibition in test [3] (setting [7]) is 4%; in test [3] (setting [8]), 98% (active); in test [3] (at 50.0 µM), 97.5% (active); in test [4] (setting [7]) it was -12%; in test [4] (setting [8]), 95% (active); in test [4] (at 50.0 µM), 96.5% (active). Besides, the growth inhibition in test [5] (setting [7]) was -17%; in test [5] (setting [8]), 98% (active); in test [5] (at 50.0 µM), 96.7% (active); in test [6] (setting [7]), 14%; in test [6] (setting [8]), 97% (active); in test [6] (at 50.0 µM), 95.8% (active).
On to `Oc1cccc2ccncc12`, for which the growth inhibition in test [1] (setting [7]) is 7%; in test [1] (setting [8]), 9%; in test [1] (at 50.0 µM), 29.3%; in test [2] (setting [7]), -14%; in test [2] (setting [8]), 14%; in test [2] (at 50.0 µM), 20.4%. Besides, the growth inhibition in test [3] (setting [7]) was 3%; in test [3] (setting [8]) it was 16%; in test [3] (at 50.0 µM), 22.1%; in test [4] (setting [7]), 13%; in test [4] (setting [8]) it was 29%; in test [4] (at 50.0 µM), 9.05%. For the same molecule, the growth inhibition in test [5] (setting [7]) is 2%; in test [5] (setting [8]), 14%; in test [5] (at 50.0 µM), 21.1%; in test [6] (setting [7]) it was 2%; in test [6] (setting [8]), 43%; in test [6] (at 50.0 µM) it was 58.4%.
As to `Cc1c2ccccc2cc2c1ccc1cccc(F)c12`, the growth inhibition is 4% in test [1] (setting [7]); 90% (active) in test [1] (setting [8]); 84.4% (active) in test [1] (at 50.0 µM); 11% in test [2] (setting [7]); 95% (active) in test [2] (setting [8]); 48% in test [2] (at 50.0 µM). For the same molecule, the growth inhibition is 1% in test [3] (setting [7]); 87% (active) in test [3] (setting [8]); 80.7% (active) in test [3] (at 50.0 µM); 8% in test [4] (setting [7]); 93% (active) in test [4] (setting [8]); 23.9% in test [4] (at 50.0 µM). The growth inhibition was 4% in test [5] (setting [7]); 91% (active) in test [5] (setting [8]); 79% (active) in test [5] (at 50.0 µM); 10% in test [6] (setting [7]); 92% (active) in test [6] (setting [8]); 59.1% in test [6] (at 50.0 µM).
With `CCOC(=O)c1sc2[n+](c1C)C(=O)/C(=C/c1ccc([N+](=O)[O-])cc1)S2`, the growth inhibition in test [1] (setting [7]) is 4%; in test [1] (setting [8]), 71% (active); in test [1] (at 50.0 µM), 95.5% (active); in test [2] (setting [7]), 4%; in test [2] (setting [8]), 74% (active); in test [2] (at 50.0 µM), 96.9% (active). Further, the growth inhibition was 16% in test [3] (setting [7]); 86% (active) in test [3] (setting [8]); 97% (active) in test [3] (at 50.0 µM); -4% in test [4] (setting [7]); 79% (active) in test [4] (setting [8]); 90.5% (active) in test [4] (at 50.0 µM). For the same molecule, the growth inhibition in test [5] (setting [7]) is -23%; in test [5] (setting [8]), 46%; in test [5] (at 50.0 µM) it was 96.8% (active); in test [6] (setting [7]), 23%; in test [6] (setting [8]) it was 89% (active); in test [6] (at 50.0 µM) it was 97% (active).
In the case of `COC1=CC(=O)[C@H]2CC(C)=CC[C@]2(C)C1=O`, the growth inhibition in test [1] (setting [7]) is -3%; in test [1] (setting [8]), 2%; in test [1] (at 50.0 µM), 9.35%; in test [2] (setting [7]), 1%; in test [2] (setting [8]), 0%; in test [2] (at 50.0 µM), 6.55%. Also, the growth inhibition in test [3] (setting [7]) is 2%; in test [3] (setting [8]), 0%; in test [3] (at 50.0 µM), -4.75%; in test [4] (setting [7]), 1%; in test [4] (setting [8]), -2%; in test [4] (at 50.0 µM), 84% (active). Also, the growth inhibition in test [5] (setting [7]) is -1%; in test [5] (setting [8]) it was 0%; in test [5] (at 50.0 µM), 3.35%; in test [6] (setting [7]) it was -1%; in test [6] (setting [8]) it was 1%; in test [6] (at 50.0 µM) it was 15.1%.
For `COc1cc(NCC(C#N)C#N)ccc1N=Nc1ccc(Cl)cc1`, the growth inhibition in test [1] (setting [7]) is -5%; in test [1] (setting [8]), 58%; in test [1] (at 50.0 µM) it was 86.2% (active); in test [2] (setting [7]), -2%; in test [2] (setting [8]), 67%; in test [2] (at 50.0 µM), 70.8% (active). The growth inhibition in test [3] (setting [7]) is 4%; in test [3] (setting [8]), 72% (active); in test [3] (at 50.0 µM) it was 85.3% (active); in test [4] (setting [7]), -7%; in test [4] (setting [8]), 46%; in test [4] (at 50.0 µM), 76.8% (active). The growth inhibition in test [5] (setting [7]) is -23%; in test [5] (setting [8]) it was 87% (active); in test [5] (at 50.0 µM) it was 79.5% (active); in test [6] (setting [7]), -37%; in test [6] (setting [8]) it was 81% (active); in test [6] (at 50.0 µM), 82.7% (active).

(Values after PubChem BioAssay (NCI).)
